Laboratory results taken from PubChem BioAssay (NCI).
This is part of a sample that, as a whole, favours compounds with a hit. Of some 79,000 tested, about 15% had one in any assay. The source made the active and inactive calls. Cut-off read from the data, not from the text of the source: active = growth inhibition above about 70%; inactive = the rest.

Assays:
[1] = NCI Yeast Anticancer Drug Screen. Data for the rad14 strain (AID 159);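 note: 0% = growth of vehicle-treated control cultures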; conditions: S. cerevisiae rad14 strain growth inhibition, hits give high values
Summary of the method: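 Inhibition of growth is reported for a repair-deficient yeast mutant following compound treatment, calculated relative to cultures that received vehicle.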

[2] = NCI Yeast Anticancer Drug Screen. Data for the sgs1 mgt1 strain (AID 161);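 note: 0% = growth of cultures given vehicle only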; conditions: S. cerevisiae sgs1 mgt1 strain, hits give high values
Summary of the method: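 Genetically altered yeast, compound exposure, growth inhibition relative to vehicle.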

[3] = NCI Yeast Anticancer Drug Screen. Data for the CLN2oe strain (AID 163);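 note: 0% = growth of vehicle-only control cultures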; conditions: S. cerevisiae CLN2oe strain, hits give high values
Summary of the method: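 Inhibition relative to vehicle-treated yeast is reported. Cells: strain with genetic alteration in cell-cycle control, grown with compound.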

[4] = NCI Yeast Anticancer Drug Screen. Data for the cln2 rad14 strain (AID 165);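 note: 0% = growth equal to vehicle treated cultures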; conditions: S. cerevisiae cln2 rad14 strain, hits give high values
Summary of the method: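 Each compound was tested on cln2 rad14 yeast. Inhibition of growth was calculated against vehicle-exposed controls.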

[5] = NCI Yeast Anticancer Drug Screen. Data for the bub3 strain (AID 167); conditions: S. cerevisiae bub3 mutant strain, hits give high values
Summary of the method: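 Mutant yeast screening strain plus compound; vehicle-treated cultures serve as the 0% inhibition reference.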

[6] = NCI Yeast Anticancer Drug Screen. Data for the wt2 strain (AID 169); conditions: S. cerevisiae wt2 strain growth inhibition, hits give high values
Summary of the method: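 Inhibition of yeast growth was determined after compound treatment, normalised to controls receiving only vehicle.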

[7] = NCI Yeast Anticancer Drug Screen. Data for the mlh1 strain (AID 171);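 note: 0% = growth of vehicle-treated control cultures of the same strain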; conditions: S. cerevisiae mlh1 strain growth inhibition, hits give high values
Summary of the method: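 Vehicle-normalised growth inhibition of a repair- or checkpoint-altered yeast strain following compound treatment.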

[8] = NCI Yeast Anticancer Drug Screen. Data for the sgs1 strain (AID 173);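 note: 0% = growth of vehicle-only control cultures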; conditions: S. cerevisiae sgs1 mutant, hits give high values
Summary of the method: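 Screen format: yeast with repair or checkpoint alterations, compound exposure, growth read relative to vehicle.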

[9] = NCI Yeast Anticancer Drug Screen. Data for the mlh1 rad18 strain (AID 175); conditions: S. cerevisiae mlh1 rad18 strain growth inhibition, hits give high values
Summary of the method: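 Vehicle-treated cultures served as the reference for growth inhibition in a yeast strain carrying DNA damage repair alterations exposed to each compound.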

[10] = NCI Yeast Anticancer Drug Screen. Data for the rad18 strain (AID 177); conditions: S. cerevisiae rad18 mutant growth inhibition, hits give high values
Summary of the method: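 Test articles were incubated with altered yeast defective in DNA damage repair. Results are given as inhibition of growth versus vehicle.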

[11] = NCI Yeast Anticancer Drug Screen. Data for the wt1 strain (AID 149);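 note: 0% = growth of vehicle-treated wt1 cultures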; conditions: S. cerevisiae wt1 strain (SPY 50644) growth inhibition, hits give high values
Summary of the method: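 Each compound is tested on wt1 yeast and the loss of growth versus vehicle gives the inhibition value.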

[12] = NCI Yeast Anticancer Drug Screen. Data for the rad50EPP+ strain (AID 151);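 note: 0% = growth of vehicle-treated control cultures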; conditions: S. cerevisiae rad50 mutant strain, hits give high values
Summary of the method: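 In this screen, rad50EPP+ yeast were exposed to compounds. Growth inhibition was scored against vehicle-treated controls.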

[13] = NCI Yeast Anticancer Drug Screen. Data for the mec2-1 strain (AID 157); conditions: S. cerevisiae mec2-1 strain, hits give high values
Summary of the method: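 Vehicle-treated cultures served as reference for growth inhibition of compound-exposed mec2-1 yeast.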

[14] = NCI Yeast Anticancer Drug Screen. Data for the mgt1 strain (AID 153); conditions: S. cerevisiae mgt1 mutant growth inhibition, hits give high values
Summary of the method: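 mgt1 strain exposed; growth vs vehicle control recorded as inhibition.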

[15] = NCI Yeast Anticancer Drug Screen. Data for the rad50 strain (AID 155);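 note: 0% = growth of vehicle-only cultures of the same strain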; conditions: S. cerevisiae rad50 strain growth inhibition, hits give high values
Summary of the method: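 Vehicle-treated cultures provide the reference for the growth inhibition reported for compound-exposed, repair-deficient yeast.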

[16] = at 5.0 µM (retest, dose inferred, filed as 0.5)
[17] = at 50.0 µM (retest, dose inferred, filed as 5.0)

Measured: growth inhibition

CC[N+]1(C)CCC(O)(/C=C/c2ccc(Cl)c(Cl)c2)C(C(=O)/C=C/c2ccc(Cl)c(Cl)c2)C1 (stereo not drawn)
active: [1]; at 100.0 µM 99% | [2]; [16] 88% | [2]; [17] 98% | [2]; at 50.0 µM 99.5% | [3]; at 11.0 µM 99% | [3]; at 33.0 µM 98% | [3]; at 100.0 µM 99% | [4]; [17] 99% | [4]; at 50.0 µM 99% | [5]; [16] 90% | [5]; at 11.0 µM 98% | [5]; at 33.0 µM 99% | [5]; [17] 99% | [5]; at 50.0 µM 99.1% | [5]; at 100.0 µM 96% | [6]; at 11.0 µM 99% | [6]; at 33.0 µM 99% | [6]; at 100.0 µM 99% | [7]; at 11.0 µM 99% | [7]; at 33.0 µM 99% | [7]; at 100.0 µM 99% | [8]; at 3.7 µM 71% | [8]; at 11.0 µM 99% | [8]; at 33.0 µM 99% | [8]; at 100.0 µM 98% | [9]; [16] 82% | [9]; [17] 99% | [9]; at 50.0 µM 99.2% | [10]; at 3.7 µM 77% | [10]; at 11.0 µM 99% | [10]; at 33.0 µM 99% | [10]; at 100.0 µM 99%
inactive: [3]; at 1.2 µM -8% | [3]; at 3.7 µM 15% | [4]; [16] 46% | [5]; at 1.2 µM 0% | [5]; at 3.7 µM 20% | [6]; at 1.2 µM -4% | [6]; at 3.7 µM 29% | [7]; at 1.2 µM 6% | [7]; at 3.7 µM 45% | [8]; at 1.2 µM 15% | [10]; at 1.2 µM 29%

C=Cc1c(C)c(O)cc2c1-c1ccc(O)c(C)c1CC2
inactive: [11]; at 1.2 µM -8% | [11]; at 3.7 µM -4% | [11]; at 11.0 µM -11% | [12]; at 1.2 µM 1% | [12]; at 3.7 µM 24% | [12]; at 11.0 µM 16% | [12]; at 33.0 µM 40% | [13]; at 1.2 µM -19% | [13]; at 3.7 µM -8% | [13]; [16] 22% | [13]; at 11.0 µM -7% | [13]; at 50.0 µM -52.2% | [1]; at 1.2 µM -21% | [1]; at 3.7 µM -21% | [1]; at 11.0 µM -19% | [2]; [16] 55% | [2]; at 50.0 µM -18.5% | [3]; at 1.2 µM 10% | [3]; at 3.7 µM 5% | [3]; at 11.0 µM 26% | [4]; [16] 12% | [4]; [17] 59% | [4]; at 50.0 µM 10.6% | [5]; at 1.2 µM -9% | [5]; at 3.7 µM -11% | [5]; [16] 28% | [5]; at 11.0 µM 5% | [5]; at 50.0 µM -43.2% | [6]; at 1.2 µM -63% | [6]; at 3.7 µM -43% | [6]; at 11.0 µM 37% | [6]; at 33.0 µM 46% | [7]; at 1.2 µM 12% | [7]; at 3.7 µM -8% | [7]; at 11.0 µM 3% | [8]; at 1.2 µM -7% | [8]; at 3.7 µM 16% | [8]; at 11.0 µM 36% | [9]; [16] 69% | [10]; at 1.2 µM -25% | [10]; at 3.7 µM -7% | [10]; at 11.0 µM 4%
active: [11]; at 33.0 µM 98% | [11]; at 100.0 µM 98% | [12]; at 100.0 µM 98% | [13]; at 33.0 µM 98% | [13]; [17] 97% | [13]; at 100.0 µM 98% | [1]; at 33.0 µM 97% | [1]; at 100.0 µM 98% | [2]; [17] 93% | [3]; at 33.0 µM 98% | [3]; at 100.0 µM 99% | [5]; at 33.0 µM 98% | [5]; [17] 97% | [5]; at 100.0 µM 99% | [6]; at 100.0 µM 88% | [7]; at 33.0 µM 98% | [7]; at 100.0 µM 99% | [8]; at 33.0 µM 98% | [8]; at 100.0 µM 99% | [9]; [17] 87% | [9]; at 50.0 µM 89.3% | [10]; at 33.0 µM 98% | [10]; at 100.0 µM 99%

COc1cc(C(C)C(C(=O)O)C(=O)C(=O)O)cc(OC)c1OC (stereo not drawn)
active: [4]; [17] 76%
inactive: [12]; at 1.2 µM -3% | [12]; at 3.7 µM -7% | [12]; at 11.0 µM -4% | [12]; at 33.0 µM -8% | [12]; at 100.0 µM 1% | [14]; at 1.2 µM 1% | [14]; at 3.7 µM 2% | [14]; at 11.0 µM 2% | [14]; at 33.0 µM 1% | [14]; at 100.0 µM 21% | [15]; at 1.2 µM 3% | [15]; at 3.7 µM 3% | [15]; [16] -41% | [15]; at 11.0 µM 4% | [15]; at 33.0 µM 5% | [15]; [17] -9% | [15]; at 50.0 µM 0.85% | [15]; at 100.0 µM 4% | [13]; at 1.2 µM -5% | [13]; at 3.7 µM -3% | [13]; [16] 7% | [13]; at 11.0 µM -3% | [13]; at 33.0 µM -2% | [13]; [17] -4% | [13]; at 50.0 µM 9.9% | [13]; at 100.0 µM 0% | [1]; at 1.2 µM -1% | [1]; at 3.7 µM -2% | [1]; at 11.0 µM 2% | [1]; at 33.0 µM 3% | [1]; at 100.0 µM 5% | [2]; [16] -5% | [2]; [17] 2% | [2]; at 50.0 µM -3.75% | [3]; at 1.2 µM 2% | [3]; at 3.7 µM 5% | [3]; at 11.0 µM 4% | [3]; at 33.0 µM 5% | [3]; at 100.0 µM 7% | [4]; [16] 10% | [4]; at 50.0 µM -22.4% | [5]; at 1.2 µM 1% | [5]; at 3.7 µM -1% | [5]; [16] 4% | [5]; at 11.0 µM -6% | [5]; at 33.0 µM -3% | [5]; [17] 11% | [5]; at 50.0 µM 44.6% | [5]; at 100.0 µM -2% | [6]; at 1.2 µM 1% | [6]; at 3.7 µM 0% | [6]; at 11.0 µM 2% | [6]; at 33.0 µM -1% | [6]; at 100.0 µM 2% | [7]; at 1.2 µM 0% | [7]; at 3.7 µM 0% | [7]; at 11.0 µM 2% | [7]; at 33.0 µM 3% | [7]; at 100.0 µM 6% | [8]; at 1.2 µM -1% | [8]; at 3.7 µM -1% | [8]; at 11.0 µM 0% | [8]; at 33.0 µM 2% | [8]; at 100.0 µM 6% | [10]; at 1.2 µM -5% | [10]; at 3.7 µM -2% | [10]; at 11.0 µM -4% | [10]; at 33.0 µM 1% | [10]; at 100.0 µM 9%
